# Data taken from the supplement of paper PMC9262897, “Low-cost anti-mycobacterial drug discovery using engineered E. coli” (Nature Communications, 2022).
# Structures can show the parent of a compound that is named as a salt. ± gives the standard deviation of the averaged measurements.
# Test system: E. coli TESEC Alr+ wild-type control
# Experiment: growth (OD600 after 10 h); higher = more growth (less inhibition)
# Details: compound 0.1 mM; raw OD600 reference: median of DMSO wells 0.241, cell-free background 0.041
# Method: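 TESEC Mtb Alr E. coli, or the Alr+ wild-type control, in 384-well plates with Prestwick library compounds at 0.1 mM and 1% DMSO, across arabinose induction levels of 1E3 to 1E7 nM. Growth is read as OD600 after 10 h at 37 °C in triplicate biological replicates.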
row,SMILES,growth
1,CN1CCCC(n2nc(Cc3ccc(Cl)cc3)c3ccccc3c2=O)CC1 (stereo not given) [Azelastine HCl],0.16 ± 0.0036
2,COC(=O)Nc1nc2ccc(SC(C)C)cc2[nH]1 [Methiazole],0.244 ± 0.0029
3,CCCCNC(=O)NS(=O)(=O)c1ccc(C)cc1 [Tolbutamide],0.253 ± 0.0049
4,CS(=O)(=O)OCCCCOS(C)(=O)=O [Busulfan],0.241 ± 0.017
5,Fc1ccc([C@@H]2CCNC[C@H]2COc2ccc3c(c2)OCO3)cc1 [Paroxetine Hydrochloride],0.178 ± 0.0068
6,CC1(C)O[C@@H]2C[C@H]3[C@@H]4C[C@H](F)C5=CC(=O)C=C[C@]5(C)[C@H]4[C@@H](O)C[C@]3(C)[C@]2(C(=O)CO)O1 [Flunisolide],0.204 ± 0.015
7,CNCCc1ccccn1 [Betahistine mesylate],0.251 ± 0.0026
8,CC(C(=O)O)c1ccc(C(=O)c2cccs2)cc1 (stereo not given) [Suprofen],0.2321 ± 0.0022
9,CCCCCCCCNC(C)C(O)c1ccc(SC(C)C)cc1 (stereo not given) [Suloctidil],0.0763 ± 0.037
10,CCCc1cc(C(N)=S)ccn1 [Prothionamide],0.245 ± 0.011
11,CCC[C@@H]1C[C@@H](C(=O)N[C@@H]([C@H]2O[C@H](SC)[C@H](O)[C@@H](O)[C@H]2O)[C@@H](C)O)N(C)C1 [Lincomycin hydrochloride],0.0958 ± 0.0084
12,C[C@]12CC[C@@H]3c4ccc(O)cc4C[C@@H](CCCCCCCCC[S+]([O-])CCCC(F)(F)C(F)(F)F)[C@H]3[C@@H]1CC[C@@H]2O (stereo not given in full) [Fulvestrant],0.265 ± 0.015
13,CN(C)CCCSC(=N)N [Dimaprit dihydrochloride],0.2627 ± 0.0019
14,CN1CCN(c2c(F)cc3c(=O)c(C(=O)O)cn4c3c2SCC4)CC1 [Rufloxacin],0.04323 ± 0.00015
15,CC(=O)OCC(=O)[C@@]1(OC(C)=O)[C@@H](C)C[C@H]2[C@@H]3C[C@H](F)C4=CC(=O)C=C[C@]4(C)[C@@]3(F)[C@@H](O)C[C@@]21C [Diflorasone Diacetate],0.159 ± 0.0032
16,CS(=O)(=O)c1ccc([C@@H](O)[C@@H](CO)NC(=O)C(Cl)Cl)cc1 [Thiamphenicol],0.0517 ± 0.0013
17,CSc1nc2cc(Cl)c(Oc3cccc(Cl)c3Cl)cc2[nH]1 [Triclabendazole],0.0427 ± 0.0024
18,CC(C)(CO)C(O)C(=O)NCCCO (stereo not given) [Panthenol (D)],0.261 ± 0.0085
19,Cc1onc(-c2ccccc2Cl)c1C(=O)N[C@@H]1C(=O)N2[C@@H]1SC(C)(C)[C@@H]2C(=O)O [Cloxacillin sodium salt],0.2567 ± 0.0017
20,OCCN(CCO)c1nc(N2CCCCC2)c2nc(N(CCO)CCO)nc(N3CCCCC3)c2n1 [Dipyridamole],0.0642 ± 0.0085

row,SMILES,growth
1,CN(C)CCN(Cc1ccc(Cl)cc1)c1ccccn1 [Chloropyramine hydrochloride],0.189 ± 0.0042
2,CCCCOC(=O)c1ccc(N)cc1 [Butamben],0.194 ± 0.0098
3,Nc1c(Br)cc(Br)cc1CN[C@H]1CC[C@H](O)CC1 [Ambroxol hydrochloride],0.202 ± 0.0077
4,C[C@]12CC[C@@H]3c4ccc(OS(=O)(=O)O)cc4CC[C@H]3[C@@H]1CCC2=O [Estropipate],0.229 ± 0.0082
5,CC(NCCC(c1ccccc1)c1ccccc1)c1ccccc1 (stereo not given) [Fendiline hydrochloride],0.03973 ± 0.00035
6,C[C@@H]1C[C@H]2[C@@H]3C[C@H](F)C4=CC(=O)C=C[C@]4(C)[C@@]3(F)[C@@H](O)C[C@]2(C)[C@@]1(O)C(=O)COC(=O)C(C)(C)C [Flumethasone pivalate],0.207 ± 0.028
7,COc1cc(C(=O)NC2CCCNC2)cc(OC)c1OC (stereo not given) [Troxipide],0.225 ± 0.0045
8,"COCCc1ccc(OCC(O)CNC(C)C)cc1 (racemic) [Metoprolol-(+,-) (+)-tartrate salt]",0.225 ± 0.0047
9,CC(Oc1c(Cl)cccc1Cl)C1=NCCN1 (stereo not given) [Lofexidine],0.211 ± 0.008
10,N#CC(c1ccc(Cl)cc1)c1c(Cl)cc(-n2ncc(=O)[nH]c2=O)cc1Cl (stereo not given) [Diclazuril],0.0414 ± 0.00047
11,Cc1cc(C(C)(C)CC(C)(C)C)ccc1OCCOCC[N+](C)(C)Cc1ccccc1 [Methyl benzethonium chloride],0.0446 ± 0.0012
12,CC(=O)CC(c1ccc([N+](=O)[O-])cc1)c1c(O)c2ccccc2oc1=O (stereo not given) [Acenocoumarol],0.244 ± 0.0011
13,COCC1=C(C(=O)OC(C)OC(=O)OC(C)C)N2C(=O)[C@@H](NC(=O)/C(=N\OC)c3csc(N)n3)[C@H]2SC1 (stereo not given in full) [Cefpodoxime proxetil],0.2132 ± 0.002
14,CC(=O)OCC(=O)[C@@]12OC(C)(C)O[C@@H]1C[C@H]1[C@@H]3C[C@H](F)C4=CC(=O)C=C[C@]4(C)[C@@]3(F)[C@@H](O)C[C@@]12C [Fluocinonide],0.229 ± 0.0095
15,COc1ccc([C@@H]2Sc3ccccc3N(CCN(C)C)C(=O)[C@@H]2OC(C)=O)cc1 [Diltiazem hydrochloride],0.184 ± 0.0078
16,CC(=O)N[C@@H](CC(=O)N[C@@H](CCC(=O)O)C(=O)O)C(=O)O [Spaglumic acid],0.237 ± 0.0082
17,Cc1ccnc(NS(=O)(=O)c2ccc(N)cc2)n1 [Sulfamerazine],0.245 ± 0.0069
18,N=c1nc(N2CCCCC2)cc(N)n1O [Minoxidil],0.244 ± 0.0093
19,COc1ccc2c(c1)c(CC(=O)O)c(C)n2C(=O)c1ccc(Cl)cc1 [Indomethacin],0.141 ± 0.0034
20,CN1CC2c3ccccc3Oc3ccc(Cl)cc3C2C1 (stereo not given) [Asenapine maleate],0.184 ± 0.004
